Results taken from the supplement of paper PMC6555819.

system: RARg:RXRa (NR concentration 270 nM, RXRa partner concentration 90 nM); experiment: PBM binding z-score (relative to random genomic background probes); higher = stronger binding; sequences stand for … in GC…GCGATTGACAGCGTAGAATGAAGG
Method in brief: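 Antibodies against each partner of ligand-free nuclear receptor dimers (one per run) detected binding on custom Agilent 4×180K protein-binding microarrays after 1 h incubation. The double-stranded probes had 34-nt variable regions carrying direct-repeat seeds, single-nucleotide variants, half-site ablations and random human genomic background sequences. Binding z-scores, from regression-normalized fluorescence, use the random background probes as reference.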

| Sequence | PBM binding z-score |
| --- | --- |
| GTACAAAGGTGAATAGGTCGTTGATGAGTAGGCG | 4.37 |
| CGGCCAAGGTCAGAGAGGTCAGTGAATGCCGAGT | 6.22 |
| TCTCGGAGGACACGAAGGTCAGAGCCTTCCAGAG | 3.52 |
| CCAGACAGGTGAAAGGTAACTCAGTCTGGTACGC | 1.39 |
| ATATGAAGGTTAGCTGGGGTCATTCAGACTAGGC | 4.69 |
| CCAGACAGGTGAGAAGGTACCTCAGCCTCGATTA | 0.161 |
| GTACCAAGGTGAATAGCTCGTTGATGAGTAGGCG | 0.285 |
| AGACCAAGGTGATCGTGAGGTCGTTGATACTAAC | 1.99 |
| TCTTGTAGGTCAACAGGAGGTTAAGAAAGATCGA | 6.27 |
| CGTCCAAGGTCAAAGGTCTGTGAAGAGATGACGG | 6.32 |
| GCTATTAGTTTAAAGGGCAACCGAATGATTCTCG | 1.36 |
| ATCTCTAGGTAAAGTTCCGTGAAAGATCGATAGA | 0.28 |
| GTACCAAGGTGAATAGGTCGTTCATGAGTAGGCG | 2.67 |
| CAAACTCGGTCACCGGAAGGTCAAAGTCCGCATG | 6.88 |
| GCTGCTAGGTCAGGTCGGTCAGCTAACGGGTACG | 3.03 |
| TCGAGTAGGTTACCAACGGGGCATTCAGCTTTCT | 1.52 |
| CCTCGGAGGACACAAGGTCAGAGCTGTCCGCTTT | 3.85 |
| CCTTACGGGTCACTCCAGGTTATAGCTTCGGAGT | 4.36 |
| ATCTCTAGGTAAAGATTGTTCAGTGAATGCAAAT | -0.0248 |
| CGAGACAGGTGAGAAGGTAACTCAGCCTCGATTA | 0.434 |
| ATCTCTAGGTAAAGATAGTTCCGTGAATGCAAAT | -0.154 |
| GCAGACAGGTGAAACGCAGTTAACTCAGGGTGGC | 0.384 |
